# Bioassay records from PubChem.
# Cav3 T inh – Cav3.2 calcium influx blockers – cell-based, Fluo-4 calcium fluorescence, FDSS, MLSMR library, primary screen; Cav3.2-expressing cells; hits give low values; B-score at 10 µM; 100,000 tested, 4% active; AID 449739, 2010;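 active means single-dose well whose peak fluorescence ratio is a statistical outlier from its plate by either plate-standardised score or position-corrected B-score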
# CYP2C9 inhib – blockers of cytochrome P450 2C9 activity – biochemical, luminescence, ADME assay, primary screen | AID 777, 2007 | P11712 | CYP2C9 Supersomes, luciferin-H conversion | 96,000 tested, 20% active | inhibition, % at 5 µM;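 active means blocking of liver enzyme CYP2C9 beyond about 50% at 5 µM, limit read from the data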
# Target sequence (P11712 whole entry, looked up): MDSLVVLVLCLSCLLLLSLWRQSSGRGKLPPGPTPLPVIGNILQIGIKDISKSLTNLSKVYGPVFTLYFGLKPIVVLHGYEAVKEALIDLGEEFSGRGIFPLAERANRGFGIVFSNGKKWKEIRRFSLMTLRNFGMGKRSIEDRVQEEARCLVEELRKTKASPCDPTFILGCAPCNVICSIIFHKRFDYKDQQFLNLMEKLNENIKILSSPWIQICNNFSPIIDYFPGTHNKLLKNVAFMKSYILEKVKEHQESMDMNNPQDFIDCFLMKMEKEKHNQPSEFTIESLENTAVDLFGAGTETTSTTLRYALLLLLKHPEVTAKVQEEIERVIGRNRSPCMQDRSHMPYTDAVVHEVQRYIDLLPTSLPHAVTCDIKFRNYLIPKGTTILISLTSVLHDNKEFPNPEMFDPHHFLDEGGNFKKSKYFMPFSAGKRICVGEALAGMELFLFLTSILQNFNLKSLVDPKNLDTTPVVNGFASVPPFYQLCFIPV
# PTK2B oligo ant – antagonists of Pyk2 self-association, primary screen, Q293 cells, FERM NanoBiT luminescence, HTS | 99,000 tested, 0.83% active | Protein-tyrosine kinase 2-beta (Homo sapiens), Q14289 | z-score (the deposit names both 25 µM and 10 µM) | AID 1347419, 2020 | hits give low values;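 active means Z-score of -3 or lower, scaled per plate to the spread of control and sample wells; inactive means z-score above -3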;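 further: negative z-score means lost luminescence so less FERM oligomerization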
# CYP2C19 inhib – blockers of cytochrome P450 2C19 activity – biochemical, luminescence, ADME assay, primary screen | CYP2C19 Supersomes, luciferin-H EGE luminescence, 30 min | 96,000 tested, 21% active | AID 778, 2007 | inhibition, % at 5 µM | P33261;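 active means CYP2C19 inhibition above a set limit at 5 µM in the primary screen, cut at about 50% in these data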;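 further: plate controls were negative control wells for no effect and 2.5 mM tranylcypromine positive control for full effect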
# CYP2C19 act – human CYP2C19 activators, primary screen, biochemical, luminescence. recombinant CYP2C19, luciferin-H EGE luminescence; hits give high values; 0 = fully inhibited enzyme, 1 = untreated enzyme. activation factor at 5 µM. 96,000 tested, under 10 active. AID 1025, 2008;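 active means activation factor of at least 2 at 5 µM in the primary screen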;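 further: 0 = wells with 2.5 mM tranylcypromine and 1 = vehicle-only wells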
# CYP2C9 activ – human CYP2C9 activators, primary screen, biochemical, luminescence | Cytochrome P450 2C9 (Homo sapiens), P11712 | recombinant CYP2C9, luciferin-H conversion; hits give high values; factor 1 = untreated enzyme, 0 = blocked | activation factor at 5 µM | 96,000 tested, 1.4% active | AID 1024, 2008;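 active means activation factor of 2 or more for CYP2C9 at a 5 µM dose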;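 further: 0 = sulfaphenazole-blocked wells and 1 = vehicle-only wells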
# The depositor's hits bear a star; x = no result given. This is a sample that favours compounds with a hit; in the whole collection about 27% have one here.
SMILES,Cav3 T inh,CYP2C9 inhib,PTK2B oligo ant,CYP2C19 inhib,CYP2C19 act,CYP2C9 activ
c1ccc2c(CCNCc3ccc4c(c3)OCO4)c[nH]c2c1,-0.0758,x,0.69,x,x,x
COC(=O)C1=C(c2cc3ccccc3o2)C[C@@H]2CC[C@H]1N2C(=O)N1CCC(C)CC1,-1.93,x,x,x,x,x
CC(C)(C)OC(=O)c1c(N)n(Cc2ccco2)c2nc3ccccc3nc12,-5.32*,84.2*,0.69,52.5*,0.5,0.2
O=c1[nH]c(=O)n(CCC2=CCCCC2)c(O)c1C=NC1CCN(Cc2ccccc2)CC1,1.86,80.2*,0.97,31.3,0.7,0.2
OC1(c2ccc(F)cc2)CC2CCC(C1)N2Cc1nnnn1C1CCCCC1 (stereo not drawn),x,43.1,0.02,50.3*,0.5,0.6
CNC(=O)Oc1ccc2c(c1)C(=O)c1ccccc1CO2,-0.012,39.6,-0.36,60.6*,0.4,0.6
Cc1cccc(C2=NCC(=O)N(CC(=O)NCc3ccco3)c3sc4c(c32)CCCC4)c1,-3.93*,59.1*,-0.49,50.7*,0.5,0.4
CCCCOCCCn1c(N)c(C(=O)OC(C)COC)c2nc3ccccc3nc21 (stereo not drawn),-0.726,x,0.24,x,x,x
CCCCn1c(O)c(C(CC)=NCCN2CCCCC2)c(=O)[nH]c1=O,0.497,21.8,0.26,21.1,0.8,0.8
O=c1[nH]c2ccccc2o1,-0.311,x,x,x,x,x
Cc1ccc2c(c1)CC1(CN2C)C(=O)NC(=O)N(CCc2ccccc2)C1=O (stereo not drawn),-2.8,47.9,0.34,11.6,0.9,0.5
Cc1cc(OC(=O)CCNC(=O)OC(C)(C)C)c2c3c(c(=O)oc2c1)CCC3,-0.409,29.3,-2.36,28.7,0.7,0.7
CC(=NCCN1CCOCC1)c1c(O)n(C2CCCCC2)c(=O)[nH]c1=O,1.81,20.6,-0.86,10.2,0.9,0.8
O=c1[nH]c(=O)n(-c2cccc3ccccc23)c(O)c1C=NCCCn1ccnc1,-0.719,74.9*,-1.09,21.7,0.8,0.3
CCOc1c(P(=S)(N(C)C)N(C)C)c(C)nn1-c1ccccc1,-1.43,78.5*,-1.46,88.8*,0.1,0.2
COc1cc(OC)c(OC)cc1CNC(C)C(O)c1ccccc1 (stereo not drawn),0.695,-16.0,1.43,66.9*,0.3,1.2
CCOc1cc(C2NCc3ccccc3-n3cccc32)ccc1O (stereo not drawn),x,74.6*,-0.6,60.8*,0.4,0.3
COC(=O)C1=C(c2cc3ccccc3o2)C[C@@H]2CC[C@H]1N2C(=O)NCc1cccc2ccccc12,-3.62*,x,x,x,x,x
COc1cc(OC)c(OC)cc1CNCCc1ccc(OC)c(OC)c1,-0.0831,-3.3,-0.02,-8.4,1.1,1
COCCCn1c(N)c(C(=O)Nc2sc3c(c2C(=O)OC)CCCC3)c2nc3ccccc3nc21,0.161,12.5,-0.52,4.1,1,0.9
Cc1ccc(Cl)cc1-n1c(O)c(C=NCCCN2CCOCC2)c(=O)[nH]c1=O,1.42,-1.1,1.15,6.2,0.9,1
O=c1[nH]c(=O)n(CCc2ccccc2)c(O)c1C=NCCCn1ccnc1,0.39,72.9*,2.09,50.3*,0.5,0.3
CCC1C2Cn3c(nc4ccccc43)C1N(C)O2 (stereo not drawn),0.141,x,x,x,x,x
Cc1ccc(C)c(NC(=O)CSc2nnc([C@@H](N)Cc3c[nH]c4ccccc34)o2)c1,-0.313,22.3,-0.21,42.8,0.6,0.8
CC1(C)CSC(Nc2ccc(F)c(Cl)c2)=N1,-0.148,20.0,-0.19,42.0,0.6,0.8
SMILES,Cav3 T inh,CYP2C9 inhib,PTK2B oligo ant,CYP2C19 inhib,CYP2C19 act,CYP2C9 activ
CCC(=NCc1ccc2c(c1)OCO2)c1c(O)n(C2CCCCC2)c(=O)[nH]c1=O,-5.77*,100.0*,-2.98,99.3*,0,0
CCCCn1c(O)c(C=NCCCn2ccnc2)c(=O)[nH]c1=O,0.98,46.2,-0.3,21.6,0.8,0.5
C=CCOC(=O)COc1cc(C)cc2oc(=O)c3c(c12)CCC3,-0.0133,57.6*,-0.14,84.3*,0.2,0.4
COc1cccc(NC(=O)CN2CC(c3ccccc3)CC2=O)c1 (stereo not drawn),-3.26,-0.4,x,61.2*,0.4,1
CCC(=NCCO)c1c(O)n(C2CCCCC2)c(=O)[nH]c1=O,0.0425,36.7,-0.7,61.4*,0.4,0.6
O=C(COC(=O)Cc1ccccc1)Nc1ncc(Cl)cc1Cl,x,15.5,0.54,57.7*,0.4,0.8
